Sampled rows, rich in hits. Any-hit rate of the full collection: about 9.3%.
Vaccinia Venus = vaccinia inhibition (Venus reporter); Vaccinia virus Venus reporter expression, fluorescence; 330,000 tested, 0.46% active; Potency, µM (series often up to 36.5 µM), for inactives: top-dose activity change, negative = inhibition, most hits filed as inhibitors; calls by dose curve; tested in A549 cells; further: potency means the concentration at half of the fitted maximal effect; nearly all actives have a fitted effect of over 30% in size
HCV inh = blocks hepatitis C virus | Huh7.5.1 HCVcc-Cre infection, luciferase reporter, 44 h | Potency, µM (highest dose often 41.8 µM), without a hit: at the highest dose activity change, negative = inhibition, most hits filed as inhibitors | 340,000 tested, 3.4% active | AID 651820; further: potency means the concentration at half of the fitted maximal effect
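A cell-based infection assay in which seeded cells (1,000 per well) receive test compound after 4 h, are inoculated with HCVcc-Cre at approximately 0.5 moi, and are incubated 44 h before luminescence detection.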
Sm TGR block = blocks Schistosoma mansoni thioredoxin glutathione reductase | Q962Y6 | Potency, µM (doses to about 114 µM), inactives show at the top dose activity change, negative = inhibition, usual class: inhibitors | 360,000 tested, 3% active | purified TGR, DTNB reduction, TNB absorbance 405 nm | AID 485364; further: potency means the concentration at half of the fitted maximal effect; nearly all actives have a fitted effect of over 60% in size
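TGR 20 nM + NADPH 100 uM (dispensed conc.), cpd preinc 15 min RT; start with NADPH (500 uM addition) then DTNB (15 mM addition). Kinetic TNB absorbance, 405 nm filter. Four-parameter Hill fit across titration.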
VACV mCherry inh = inhibitors of vaccinia virus infection (mCherry reporter signal); Vaccinia virus mCherry reporter infection, fluorescence; Potency, µM (doses to about 36.5 µM), for the others: at the top dose activity change, negative = inhibition, most hits filed as inhibitors; 310,000 tested, 0.63% active; calls by dose curve; tested in A549 cells; further: potency means the concentration at half of the fitted maximal effect; nearly all actives have a fitted effect of over 35% in size
FMDV antiviral = foot and mouth disease virus antiviral activity | FMDV antiviral cell-based qHTS | Potency, µM (top dose mostly 57.9 µM), inactives show at the highest dose activity change, negative = inhibition, hits mostly inhibitors | 410,000 tested, 1.2% active; calls by dose curve; tested in HEK293T cells; further: read-out not given here; potency means the concentration at half of the fitted maximal effect; nearly all actives have a fitted effect of over 45% in size
HCMV antiviral = inhibitors of human cytomegalovirus | HFF cells, HCMV-luciferase reporter, 72 h; stronger effect = lower value | activity change, negative = inhibition, % at 57.5 µM | 410,000 tested, 4.5% active | AID 1259415; in the data active means activity change below about -60%; inconclusive means no clear call, values can overlap the other calls; inactive means above about -39%
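Two-dose cell screen: HFF monolayers treated with compounds and infected with luciferase-expressing HCMV at 1 PFU/cell, 72 h at 37C, then lysed for luciferase measurement.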
Active calls of the source: *; i = inactive; ? = inconclusive; nt = no result given; [ ] = remark or other dose. Unless noted, the call rests on the fitted dose curve; in most records, active means well fitted curve in the direction sought with a large enough effect; inconclusive means small, poorly fitted or top-dose-only effect, or another doubt; inactive means no such curve, though single readings can be large; an effect the other way counts as inactive or inconclusive. On the % scale 0 is the no-effect control and ±100 the full control effect.

SMILES	Vaccinia Venus	HCV inh	Sm TGR block	VACV mCherry inh	FMDV antiviral	HCMV antiviral
CN(CCCNC(=O)Cn1c(=O)c2cccn2c2ccccc21)Cc1ccccc1	-2%[7.34 µM]	-8%	-16%	-14%[7.34 µM]	0%	-88*
C#CCOCCOCCOCCNc1nc(N2CCN(C(=O)CCCCCCCCCCNC(=O)Cn3cc(CCCCCN)nn3)CC2)nc(N2CCN(C(=O)CCCCCCCCCCNC(=O)[C@H]([C@@H](C)CC)n3cc(CCCCCN)nn3)CC2)n1	10µM*	?	45µM*	?	?	nt
COc1ccc(C2/C(=C(/O)c3ccc(C)cc3)C(=O)C(=O)N2CCCN2CCOCC2)cc1 (configuration not stated)	nt	9%	45µM*	nt	-2%	1
COc1ccccc1NC(=O)CSc1nnc(-c2ccccn2)o1	-8%	?	0%	i	26%	54
CCOc1ccc(Nc2ccnc3cc(Cl)ccc23)cc1	nt	-28%	-1%	nt	-16%	-62*
COc1ccccc1CCn1cnc(-c2ccc(F)cc2F)c1CC(C)C	nt	nt	nt	nt	nt	-84*
Fc1ccc(Oc2nc(-c3ccccn3)nc3ccccc23)cc1	?	-73%	-3%	?	?	?
COc1cccc(CSc2nnc(-c3ccco3)n2C)c1	nt	10%	40µM*	nt	37%	-25
CCCSc1nc(C)c2cc(C)cc(C)c2n1	-18%	1%	?	-20%	4%	7
CC(=O)Nc1ccc(C(=O)N2CCOCC2c2cc(C(=O)NCc3ccccc3)no2)cc1 (configuration not stated)	5%	nt	nt	-7%	-11%	4
CCN(CC)c1ccc2nc3ccccc3[n+](CC)c2c1	?	6.3µM*	?	50%	7.9µM*	nt
CN(C(=O)c1cc(S(=O)(=O)N2CCCCC2)c[nH]1)C1CCCCC1	-10%	?	-19%	i	?	-4
O=C1c2cccc3cccc(c23)C(=O)N1CCN1CCN(CC(O)COc2ccc3ccccc3c2)CC1 (configuration not stated)	-13%	11µM*	-7%	-14%	?	-63*
Clc1ccc(COc2cccc(CNCc3ccncc3)c2)cc1	-22%	?	7%	-20%	?	-75*
Cc1ccc(NC(=O)CC2SC3=NCCCN3C2=O)c(C)c1 (configuration not stated)	-12%	14%	2.8µM*	i	17%	6
O=C(CSc1nnc(-c2ccncc2)n1Cc1ccco1)Nc1ccccc1Cl	-14%	-14%	-22%	i	-8%	2
O=C(Cn1cnc2ccccc21)N1CCN(S(=O)(=O)c2ccccc2)CC1	-20%	?	-2%	i	0%	9
CCOc1ccc(-c2nnc(SCC(=O)NCc3ccccc3)o2)cc1	-10%	nt	-3%	-4%	-12%	12
CCN(CC)Cc1cc(Nc2c3ccccc3nc3c4ccccc4n(C)c23)cc(CN(CC)CC)c1O	11µM*	?	nt	-21%	-18%	-25
COc1cccc(NC(=O)C2(C)CCN2C(=O)Cc2ccc(-c3ccccc3)cc2)c1 (configuration not stated)	-20%	nt	nt	13%	-21%	-25
COc1ccc(C(C)(O)c2nc(-c3cccc(C(F)(F)F)c3)cs2)cc1 (configuration not stated)	-13%	nt	nt	i	-22%	-67*
CC(NC(=S)Nc1ccc(F)cc1)c1ccccc1 (configuration not stated)	-12%	-16%	-16%	-4%	-2%	?
O=C(COc1nsnc1N1CCOCC1)N/N=C/c1ccccc1O	?	?	-3%	22µM*	-4%	39
CCOC(=O)c1ccc(N2C(=O)CC(N3CCC(Nc4ccc(F)cc4)CC3)C2=O)cc1 (configuration not stated)	nt	-13%	56µM*	nt	1%	20
CC1CC(C)(C)NC(=S)N1CCCC(=O)Nc1ccc(Cl)cc1 (configuration not stated)	-12%	10%	-14%	-3%	-17%	-13
